± gives the standard deviation of the averaged measurements. The full data set covers some 6,200 targets. This sample favours those with the largest changes.
Compound: Nc1ncnc2c1ncn2[C@@H]1O[C@H](COP(=O)(O)OP(=O)(O)NP(=O)(O)O)[C@@H](O)[C@H]1O [adenylyl imidodiphosphate]
Test: NP40-soluble protein abundance relative to vehicle (solubility fold change) (ratio); higher = more soluble protein in presence of AMP-PNP
Outline: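 Data come from three independent experiments in which Dounce-homogenised Jurkat crude lysate was treated at eight concentrations from 0.1 to 10 mM. Treatment ran 10 min at room temperature and then 3 min at 37 °C, after which 0.8% NP40 and benzonase were added for 60 min at 4 °C before ultracentrifugation. The supernatant underwent TMT labelling and LC-MS/MS, and vsn-normalised intensities were expressed as fold change against the detergent-processed vehicle in each replicate.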

Sequence of UniProt Q8N4N3 (Q8N4N3 whole entry): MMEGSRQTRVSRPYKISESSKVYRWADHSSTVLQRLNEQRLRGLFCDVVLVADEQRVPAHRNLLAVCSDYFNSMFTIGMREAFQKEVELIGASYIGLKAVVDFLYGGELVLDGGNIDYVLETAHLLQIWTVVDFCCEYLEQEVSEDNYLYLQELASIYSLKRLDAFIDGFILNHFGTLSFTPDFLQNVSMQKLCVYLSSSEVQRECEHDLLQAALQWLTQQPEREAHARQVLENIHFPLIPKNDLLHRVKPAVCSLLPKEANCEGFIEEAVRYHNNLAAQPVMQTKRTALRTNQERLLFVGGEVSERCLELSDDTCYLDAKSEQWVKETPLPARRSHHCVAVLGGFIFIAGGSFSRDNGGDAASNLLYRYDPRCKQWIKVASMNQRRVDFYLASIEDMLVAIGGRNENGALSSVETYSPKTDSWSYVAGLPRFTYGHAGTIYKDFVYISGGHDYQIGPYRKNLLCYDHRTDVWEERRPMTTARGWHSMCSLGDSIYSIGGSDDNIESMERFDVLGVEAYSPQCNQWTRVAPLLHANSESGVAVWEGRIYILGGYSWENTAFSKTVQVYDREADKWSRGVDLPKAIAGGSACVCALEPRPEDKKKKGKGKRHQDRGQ
Sequence of UniProt Q8WVZ9 (Q8WVZ9 whole entry): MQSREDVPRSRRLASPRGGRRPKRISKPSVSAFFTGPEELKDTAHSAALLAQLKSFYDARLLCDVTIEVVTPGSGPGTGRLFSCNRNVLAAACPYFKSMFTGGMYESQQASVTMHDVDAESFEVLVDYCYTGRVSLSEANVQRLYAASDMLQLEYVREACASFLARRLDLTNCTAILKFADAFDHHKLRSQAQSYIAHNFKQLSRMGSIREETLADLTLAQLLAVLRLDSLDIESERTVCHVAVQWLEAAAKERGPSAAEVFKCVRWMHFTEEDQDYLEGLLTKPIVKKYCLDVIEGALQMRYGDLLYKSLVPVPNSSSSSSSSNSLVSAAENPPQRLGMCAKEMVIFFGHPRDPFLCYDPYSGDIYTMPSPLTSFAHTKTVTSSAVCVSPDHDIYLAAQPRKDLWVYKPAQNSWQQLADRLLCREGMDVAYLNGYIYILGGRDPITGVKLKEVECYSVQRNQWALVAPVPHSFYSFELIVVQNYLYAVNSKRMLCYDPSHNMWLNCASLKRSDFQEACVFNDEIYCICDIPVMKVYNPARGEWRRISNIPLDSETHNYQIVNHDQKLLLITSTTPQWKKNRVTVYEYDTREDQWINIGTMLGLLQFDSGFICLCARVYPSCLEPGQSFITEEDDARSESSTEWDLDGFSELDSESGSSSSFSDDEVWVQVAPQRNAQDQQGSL
Sequence of UniProt Q8TEM1 (Q8TEM1 whole entry): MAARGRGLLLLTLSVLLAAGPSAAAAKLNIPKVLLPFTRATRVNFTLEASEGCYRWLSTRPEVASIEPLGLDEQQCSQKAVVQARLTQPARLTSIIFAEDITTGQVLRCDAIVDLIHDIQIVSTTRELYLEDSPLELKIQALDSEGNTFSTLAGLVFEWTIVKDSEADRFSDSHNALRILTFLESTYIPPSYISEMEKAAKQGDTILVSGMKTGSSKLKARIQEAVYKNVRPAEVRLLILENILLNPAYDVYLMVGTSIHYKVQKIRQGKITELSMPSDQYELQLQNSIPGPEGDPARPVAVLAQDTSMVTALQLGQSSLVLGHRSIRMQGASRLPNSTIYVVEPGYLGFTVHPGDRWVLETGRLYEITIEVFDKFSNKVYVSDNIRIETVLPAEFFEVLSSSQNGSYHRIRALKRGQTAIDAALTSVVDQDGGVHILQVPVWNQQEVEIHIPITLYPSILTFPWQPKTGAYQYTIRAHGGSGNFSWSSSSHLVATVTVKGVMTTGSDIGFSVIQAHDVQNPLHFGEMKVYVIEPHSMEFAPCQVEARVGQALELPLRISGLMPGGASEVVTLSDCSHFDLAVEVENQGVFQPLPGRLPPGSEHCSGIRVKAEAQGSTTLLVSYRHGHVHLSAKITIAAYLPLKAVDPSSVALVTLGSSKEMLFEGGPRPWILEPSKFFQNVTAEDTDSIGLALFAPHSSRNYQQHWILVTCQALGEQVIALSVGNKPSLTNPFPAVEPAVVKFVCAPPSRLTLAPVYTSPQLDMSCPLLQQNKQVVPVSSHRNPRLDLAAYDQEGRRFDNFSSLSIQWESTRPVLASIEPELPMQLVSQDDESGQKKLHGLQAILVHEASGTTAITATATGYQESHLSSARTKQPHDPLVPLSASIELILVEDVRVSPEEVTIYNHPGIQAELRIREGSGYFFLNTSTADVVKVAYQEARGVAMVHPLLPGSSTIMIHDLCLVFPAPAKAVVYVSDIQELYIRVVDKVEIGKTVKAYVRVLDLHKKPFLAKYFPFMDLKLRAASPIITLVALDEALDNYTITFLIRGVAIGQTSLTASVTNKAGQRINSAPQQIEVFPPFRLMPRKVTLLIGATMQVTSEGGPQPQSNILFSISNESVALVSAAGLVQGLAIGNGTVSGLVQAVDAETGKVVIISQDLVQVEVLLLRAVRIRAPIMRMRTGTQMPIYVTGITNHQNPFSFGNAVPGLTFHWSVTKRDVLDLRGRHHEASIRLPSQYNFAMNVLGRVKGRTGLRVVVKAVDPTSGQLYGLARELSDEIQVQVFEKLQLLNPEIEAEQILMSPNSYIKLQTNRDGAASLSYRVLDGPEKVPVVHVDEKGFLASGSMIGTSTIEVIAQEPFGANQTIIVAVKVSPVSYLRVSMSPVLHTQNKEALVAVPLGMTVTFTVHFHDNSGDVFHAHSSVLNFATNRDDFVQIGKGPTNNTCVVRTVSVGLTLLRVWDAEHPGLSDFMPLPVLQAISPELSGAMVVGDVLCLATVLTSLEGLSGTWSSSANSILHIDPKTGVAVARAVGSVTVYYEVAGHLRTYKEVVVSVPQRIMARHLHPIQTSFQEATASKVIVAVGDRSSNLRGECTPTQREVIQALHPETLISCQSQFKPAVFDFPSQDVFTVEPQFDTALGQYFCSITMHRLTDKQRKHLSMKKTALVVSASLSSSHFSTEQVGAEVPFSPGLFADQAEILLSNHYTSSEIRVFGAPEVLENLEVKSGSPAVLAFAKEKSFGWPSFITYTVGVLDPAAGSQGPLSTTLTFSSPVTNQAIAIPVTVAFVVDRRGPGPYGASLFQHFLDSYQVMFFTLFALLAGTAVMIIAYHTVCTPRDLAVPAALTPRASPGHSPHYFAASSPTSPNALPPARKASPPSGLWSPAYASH
Sequence of UniProt Q8NFY9 (Q8NFY9 whole entry): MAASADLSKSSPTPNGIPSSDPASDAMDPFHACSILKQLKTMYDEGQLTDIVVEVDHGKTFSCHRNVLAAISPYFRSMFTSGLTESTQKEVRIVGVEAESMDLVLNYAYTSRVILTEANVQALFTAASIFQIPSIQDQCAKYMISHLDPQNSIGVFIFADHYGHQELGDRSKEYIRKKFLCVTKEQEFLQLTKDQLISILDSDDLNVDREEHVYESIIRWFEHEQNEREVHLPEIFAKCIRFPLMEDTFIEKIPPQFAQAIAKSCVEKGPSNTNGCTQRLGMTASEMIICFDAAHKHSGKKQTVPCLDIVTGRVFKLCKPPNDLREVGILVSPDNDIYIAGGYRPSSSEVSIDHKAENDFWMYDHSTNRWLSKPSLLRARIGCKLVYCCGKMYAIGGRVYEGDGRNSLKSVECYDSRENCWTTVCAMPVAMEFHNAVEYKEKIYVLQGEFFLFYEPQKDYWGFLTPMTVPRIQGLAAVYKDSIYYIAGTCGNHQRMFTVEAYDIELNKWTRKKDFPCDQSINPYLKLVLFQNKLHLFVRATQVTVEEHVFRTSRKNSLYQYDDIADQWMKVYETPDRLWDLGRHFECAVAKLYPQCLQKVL
Sequence of UniProt Q15459 (Q15459 whole entry): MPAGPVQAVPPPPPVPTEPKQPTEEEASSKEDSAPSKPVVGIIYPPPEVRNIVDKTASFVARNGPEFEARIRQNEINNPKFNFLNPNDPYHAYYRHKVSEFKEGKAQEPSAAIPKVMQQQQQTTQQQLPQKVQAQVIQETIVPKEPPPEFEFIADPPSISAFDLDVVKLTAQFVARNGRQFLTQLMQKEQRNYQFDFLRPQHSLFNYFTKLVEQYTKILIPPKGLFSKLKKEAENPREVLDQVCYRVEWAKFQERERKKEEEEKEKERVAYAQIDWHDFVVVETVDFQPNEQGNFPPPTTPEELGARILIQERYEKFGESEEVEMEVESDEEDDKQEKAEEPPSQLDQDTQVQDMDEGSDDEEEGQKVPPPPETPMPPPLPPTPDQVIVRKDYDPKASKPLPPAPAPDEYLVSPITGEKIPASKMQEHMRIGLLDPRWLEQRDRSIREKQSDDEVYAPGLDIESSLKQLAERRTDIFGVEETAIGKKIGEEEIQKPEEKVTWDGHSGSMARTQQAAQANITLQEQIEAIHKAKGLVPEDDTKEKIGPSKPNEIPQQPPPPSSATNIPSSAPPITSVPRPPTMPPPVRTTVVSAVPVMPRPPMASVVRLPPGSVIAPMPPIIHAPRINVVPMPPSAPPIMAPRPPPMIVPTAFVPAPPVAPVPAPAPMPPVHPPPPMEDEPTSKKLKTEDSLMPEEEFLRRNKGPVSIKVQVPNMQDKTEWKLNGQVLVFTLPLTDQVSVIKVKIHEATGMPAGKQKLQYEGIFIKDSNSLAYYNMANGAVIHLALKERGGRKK
Sequence of UniProt Q6PI47 (Q6PI47 whole entry): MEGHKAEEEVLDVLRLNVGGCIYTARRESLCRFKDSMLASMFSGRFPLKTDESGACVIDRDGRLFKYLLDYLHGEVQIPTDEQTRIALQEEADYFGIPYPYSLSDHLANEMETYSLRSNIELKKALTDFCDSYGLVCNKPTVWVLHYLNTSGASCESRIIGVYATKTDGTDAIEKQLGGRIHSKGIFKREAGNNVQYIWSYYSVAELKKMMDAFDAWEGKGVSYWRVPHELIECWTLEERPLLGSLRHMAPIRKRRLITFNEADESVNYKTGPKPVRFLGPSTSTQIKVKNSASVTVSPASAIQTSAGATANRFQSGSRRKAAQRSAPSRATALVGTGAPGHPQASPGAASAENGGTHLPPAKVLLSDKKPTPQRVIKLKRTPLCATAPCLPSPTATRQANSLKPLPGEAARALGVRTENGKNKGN

Target	NP40-soluble protein abundance (concentration: 1mM)	NP40-soluble protein abundance (concentration: 2mM)	NP40-soluble protein abundance (concentration: 4mM)	NP40-soluble protein abundance (concentration: 6mM)	NP40-soluble protein abundance (concentration: 8mM)	NP40-soluble protein abundance (concentration: 10mM)
PRPF8 (UniProt Q6P2Q9)	0.989 ± 0.039	0.892 ± 0.15	0.979 ± 0.085	0.966 ± 0.098	1.05 ± 0.13	1.02 ± 0.16
UniProt Q8N3X1|Q8N3X1-2	1.04 ± 0.042	1.12 ± 0.093	1.21 ± 0.11	1.45 ± 0.15	1.49 ± 0.17	1.58 ± 0.24
PCGF5 (UniProt Q86SE9)	1.01 ± 0.043	1.01 ± 0.029	1.01 ± 0.065	0.967 ± 0.054	0.974 ± 0.039	0.945 ± 0.036
UniProt Q5F1R6|Q5F1R6-3	1.044 ± 0.0025	1.12 ± 0.041	1.123 ± 0.0067	1.11 ± 0.066	1.09 ± 0.019	1.11 ± 0.035
KBTBD8 (UniProt Q8NFY9)	0.953 ± 0.046	0.944 ± 0.043	0.955 ± 0.035	0.976 ± 0.018	0.973 ± 0.02	0.965 ± 0.025
ERCC6L (UniProt Q2NKX8)	0.998 ± 0.022	1.01 ± 0.036	0.993 ± 0.04	0.95 ± 0.032	0.942 ± 0.045	0.949 ± 0.064
UniProt Q8IYB5-2|Q8IYB5-3	0.988 ± 0.028	0.986 ± 0.011	1.01 ± 0.031	0.995 ± 0.038	0.995 ± 0.025	1.01 ± 0.015
ABHD11 (UniProt Q8NFV4)	1.02 ± 0.035	1.046 ± 0.0096	1.04 ± 0.023	0.995 ± 0.028	1 ± 0.02	1.01 ± 0.048
NUP210 (UniProt Q8TEM1)	0.992 ± 0.025	0.952 ± 0.025	0.975 ± 0.021	0.972 ± 0.037	1.01 ± 0.029	0.986 ± 0.044
UniProt Q7L5Y1|Q7L5Y1-4|Q7L5Y1-5	0.992 ± 0.03	1 ± 0.016	1.007 ± 0.0081	0.99 ± 0.04	1.01 ± 0.013	0.996 ± 0.0075
KBTBD7 (UniProt Q8WVZ9)	0.977 ± 0.014	0.9633 ± 0.004	0.959 ± 0.025	0.987 ± 0.01	1.03 ± 0.018	0.988 ± 0.03
PDCL (UniProt Q13371)	0.966 ± 0.026	0.973 ± 0.039	0.969 ± 0.056	0.932 ± 0.062	0.938 ± 0.083	0.928 ± 0.082
LRRC59 (UniProt Q96AG4)	1.11 ± 0.048	1.32 ± 0.3	1.13 ± 0.089	1.15 ± 0.028	1.12 ± 0.052	1.19 ± 0.13
FIG4 (UniProt Q92562)	1 ± 0.022	1.04 ± 0.024	1.06 ± 0.04	1.02 ± 0.024	0.9942 ± 0.0076	0.9926 ± 0.0034
UniProt Q6RI45|Q6RI45-2|Q6RI45-3|Q6RI45-4|Q6RI45-5	0.999 ± 0.016	0.9969 ± 0.0018	0.986 ± 0.016	0.9818 ± 0.0045	1 ± 0.043	1 ± 0.022
UniProt Q7L0J3|Q7L0J3-2	1 ± 0.032	1.05 ± 0.072	1.03 ± 0.031	1.02 ± 0.025	1.03 ± 0.033	1.02 ± 0.028
UniProt Q71F23	1.05 ± 0.028	1.07 ± 0.034	1.03 ± 0.016	1.02 ± 0.039	1.07 ± 0.013	1.08 ± 0.0087
UniProt Q6IAA8|F5GX19|F5H3Y3|F5H479|H0YFI1	1.02 ± 0.025	1.04 ± 0.028	1.04 ± 0.047	0.992 ± 0.051	0.975 ± 0.017	0.966 ± 0.035
SF3A1 (UniProt Q15459)	1.02 ± 0.022	1.05 ± 0.05	1.02 ± 0.014	1.07 ± 0.031	1.07 ± 0.017	1.09 ± 0.031
TAF9 (UniProt Q16594)	1.009 ± 0.0054	1.04 ± 0.02	1.01 ± 0.018	1.01 ± 0.018	1.03 ± 0.016	1.05 ± 0.039
UniProt Q86Y56	0.976 ± 0.045	0.931 ± 0.038	0.977 ± 0.037	1.01 ± 0.022	0.997 ± 0.055	0.991 ± 0.04
CAND1 (UniProt Q86VP6)	0.971 ± 0.024	0.947 ± 0.03	0.983 ± 0.035	1.01 ± 0.084	1.03 ± 0.044	0.992 ± 0.058
THOC5 (UniProt Q13769)	1.36 ± 0.17	1.42 ± 0.23	1.65 ± 0.35	1.84 ± 0.54	2.03 ± 0.65	2.16 ± 0.88
UniProt Q8N5M4|E9PKV8	0.932 ± 0.054	0.94 ± 0.03	0.91 ± 0.032	0.984 ± 0.064	0.961 ± 0.055	0.938 ± 0.071
UniProt Q6UXH1|Q6UXH1-4|Q6UXH1-5|Q6UXH1-6	1.01 ± 0.032	1.07 ± 0.056	1.01 ± 0.029	0.964 ± 0.019	0.956 ± 0.045	1.01 ± 0.029
PRPF4B (UniProt Q13523)	1.02 ± 0.02	1.01 ± 0.048	1.1 ± 0.037	1.2 ± 0.032	1.26 ± 0.042	1.34 ± 0.067
THOC7 (UniProt Q6I9Y2)	1.29 ± 0.045	1.47 ± 0.2	1.57 ± 0.24	1.73 ± 0.39	1.85 ± 0.47	1.93 ± 0.64
UniProt Q8N4N3|Q8N4N3-2	1 ± 0.013	0.996 ± 0.019	0.981 ± 0.027	0.96 ± 0.019	0.981 ± 0.027	0.959 ± 0.017
UniProt Q6PI47	0.873 ± 0.06	0.905 ± 0.046	0.947 ± 0.051	1 ± 0.023	1.08 ± 0.047	1.1 ± 0.064
UniProt Q8TAT6|Q8TAT6-2	0.955 ± 0.025	0.961 ± 0.022	0.968 ± 0.044	0.983 ± 0.015	0.991 ± 0.036	1.02 ± 0.025
